Assay outcomes: PubChem BioAssay, National Center for Advancing Translational Sciences (NCATS)
DT40 TDP1 CPT = growth inhibition of DT40 Tdp1-/-;hTDP1 cells with camptothecin (screen for TDP1 inhibitors). hit rate 12% among 420,000. Potency, µM (series often up to 46.2 µM), inactives show top-dose activity change, negative = growth inhibition, hits mostly inhibitors. AID 686979. chicken DT40 Tdp1-/-;hTDP1 cells + 20 nM CPT, ATP luminescence, 48 h; also: potency is read from the fitted curve at half-maximal effect; % is scaled to controls: 0 for no effect and ±100 for the full control effect; nearly all actives have a fitted effect of over 55% in size
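Chicken DT40 Tdp1-/- cells stably complemented with human TDP1 were seeded at 400 cells/well in medium containing 20 nM camptothecin, exposed to pin-transferred compounds, and grown at 37 °C for at least 48 hr. Viability was read as ATP luminescence.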
ClpP mod = qHTS Assay for Activators of ClpP; ATP-dependent Clp protease proteolytic subunit (Bacillus subtilis (strain 168)), P80244; purified B. subtilis ClpP, FRET peptide cleavage, 20 min; Potency, µM (series often up to 57.5 µM), without a hit: at the highest dose activity change, negative = active; hit rate 1.9% among 340,000; AID 651965, 2013; active = well fitted falling curve with a large enough effect; inconclusive = small, poorly fitted or top-dose-only effect; inactive = no such curve, though single readings can be large or run the other way; also: potency is read from the fitted curve at half-maximal effect; the source files actives as falling curves though it sought activators and does not explain the sign; nearly all actives have a fitted effect of over 65% in size
Target sequence (P80244 whole entry, looked up): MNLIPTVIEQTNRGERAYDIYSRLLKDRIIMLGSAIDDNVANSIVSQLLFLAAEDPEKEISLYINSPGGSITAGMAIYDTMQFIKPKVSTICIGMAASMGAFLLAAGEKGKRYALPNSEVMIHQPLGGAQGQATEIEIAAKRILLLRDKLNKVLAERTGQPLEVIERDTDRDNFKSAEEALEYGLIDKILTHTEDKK
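ClpP 10 microg/mL final, pH 8 Tris/KCl buffer with BSA, glycerol, Tween-20; compound pinned in; FRET-FV substrate; RT 20 min; Ex320/Em430; ΔFRET vs ADEP 5.8 microM, DMSO, no enzyme.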
D3 ag = D3 dopamine receptor (human) agonism. D3R DiscoveRx beta-arrestin cells, luminescence, 90 min. max activation, %. hit rate 0.58% among 410,000; in the data active = max activation above about 30%; also: 0% is about no effect
Target sequence (P35462 whole entry, looked up): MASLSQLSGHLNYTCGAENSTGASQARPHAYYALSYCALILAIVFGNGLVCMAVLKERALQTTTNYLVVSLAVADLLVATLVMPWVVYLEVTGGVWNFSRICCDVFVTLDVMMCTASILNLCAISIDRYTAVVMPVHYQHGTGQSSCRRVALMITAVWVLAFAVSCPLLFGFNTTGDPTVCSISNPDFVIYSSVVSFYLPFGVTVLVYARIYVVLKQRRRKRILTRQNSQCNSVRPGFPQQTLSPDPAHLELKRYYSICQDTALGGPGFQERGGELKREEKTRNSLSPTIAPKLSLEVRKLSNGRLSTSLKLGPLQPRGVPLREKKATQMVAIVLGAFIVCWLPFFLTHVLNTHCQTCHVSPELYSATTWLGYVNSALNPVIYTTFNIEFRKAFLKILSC
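Agonist mode: compounds and dopamine controls were applied to plated cells for 90 min at 37 degrees C after an overnight attachment at 1500 cells/well. Luminescent read-out followed 30 - 60 minutes at room temperature with DiscoveRx detection reagent.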
IL1B secr inh = blocks inflammasome-driven IL-1 beta release; THP-1 LPS/ATP IL-1B secretion, AlphaLISA, 16 h; hits give low values; activity change, % at 57.5 µM; hit rate 4.7% among 360,000; AID 743279; in the data active = activity change below about -50%; inconclusive = mostly about -30% to -49%; also: % is scaled to controls: 0 for no effect and ±100 for the full control effect
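THP-1 cells pretreated 1 hr with compounds (up to 57.5 uM final), then stimulated with LPS (250 ng/mL final) plus ATP (1.25 mM final); secreted IL-1B measured by AlphaLISA after 16 hr, decreased signal indicating inhibition.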
DRD3 antagonist = antagonists of human D3 dopamine receptor | P35462 | max response, negative = inhibition, % | AID 652054 | D3R cells, DiscoveRx beta-arrestin luminescence, antagonist mode; hits give low values | hit rate 2.5% among 360,000; in the data active = max response below about -50%; inconclusive = no clear call, values can overlap the other calls; also: % is scaled to controls: 0 for no effect and ±100 for the full control effect
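Cells plated overnight at 1500 cells/well, then exposed to library compounds with dopamine controls for 90 minutes at 37 degrees C. DiscoveRx reagent added for 30–60 minutes at room temperature; luminescence read, quantitative HTS format.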
TDP1 cell noCPT = qHTS for Inhibitors of human tyrosyl-DNA phosphodiesterase 1 (TDP1): qHTS in cells in absence of CPT. DT40 Tdp1-/- hTDP1 cells, no CPT, ATP luminescence, 48 h. Potency, µM (doses to about 46.2 µM), without a hit: at the top dose activity change, negative = growth inhibition, usual class: inhibitors. hit rate 15% among 420,000. AID 686978, 2013; also: potency is read from the fitted curve at half-maximal effect; % is scaled to controls: 0 for no effect and ±100 for the full control effect; nearly all actives have a fitted effect of over 55% in size
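A cellular qHTS used chicken DT40 cells lacking endogenous Tdp1 but carrying stably transfected human TDP1. Compounds were applied without camptothecin, and cell growth kinetics were judged by ATP-dependent luminescence after ≥48 hr.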
The depositor's hits bear a star; ? = inconclusive; . = no result given; [ ] = remark or other dose. This is a sample that favours compounds with a hit; in the whole collection about 21% have one here. Unless noted, calls follow the shape of the dose curve; as a rule, active = well fitted inhibition curve with a large enough effect; inconclusive = small, poorly fitted or top-dose-only effect; inactive = flat fitted curve, though single readings scatter.

SMILES	DT40 TDP1 CPT	ClpP mod	D3 ag	IL1B secr inh	DRD3 antagonist	TDP1 cell noCPT
O=C(/C=C/c1ccccc1)NC(=S)NNC(=O)c1cnccn1	3.3µM*	.	-4	34	-26	5.8µM*
O=C(Nc1ccccc1Cl)c1cc(C2CCCN(C(=O)c3ccc4c(c3)CCO4)C2)on1 (stereo not drawn)	13µM*	0%	12	33	2	15µM*
CN(C)c1nc(N)c2ncc(=S)[nH]c2n1	0%	.	-4	-65*	11	-18%
COC(=O)CCC(=O)c1oc2ccc(Br)cc2c1N	?	?	3	7	12	26µM*
COC(=O)C1=C(C)OC(N)=C(C#N)C1c1ccccc1F (stereo not drawn)	-22%	0%	15	-15	15	-9%
COc1cccc(-c2c(-c3cc(OC)cc(OC)c3)n(C)c3ccc(-c4ccc(OC)nc4)cc23)c1	18µM*	4%	8	14	-1	16µM*
O=C(NCc1ccccc1Cl)c1ccc(CSCc2ccccc2Cl)o1	16µM*	2%	-14	.	.	21µM*
CC1(Cc2ccc(F)cc2)C(=O)Nc2c(Cl)ccc(Cl)c21 (stereo not drawn)	?	0%	-3	-59*	-7	?
CCN(CC)C(=O)[C@H]1C[C@H](CC(=O)NCCCOC)C(=O)N2CCc3c([nH]c4cc(-c5ccco5)ccc34)[C@]12C	15µM*	5%	6	27	19	18µM*
CCOC(=O)C1=C(COC(=O)c2ccc3ccccc3c2O)NC(=O)NC1C (stereo not drawn)	?	5%	-4	-12	-1	?
COc1cc(CC(=O)Nc2ccc3nc(SC)sc3c2)cc(OC)c1OC	?	1%	5	77	-5	21µM*
COc1cc(-c2noc(-c3cc(C(C)C)[nH]n3)n2)cc(OC)c1OC	?	-3%	5	.	.	21µM*
O=C(COc1ccc(Cl)cc1Cl)NCCN1CCCC1	-14%	0%	-4	-23	-28	13%
COc1ccc(CN2CCCC(CO)(Cc3cccc(Cl)c3)C2)cc1OC (stereo not drawn)	-29%	.	-12	-9	14	21µM*
O=C(NC1CCCCC1)C1c2ccccc2OCC(=O)N1CC(F)(F)F (stereo not drawn)	-1%	2%	-4	34	-11	-10%
Cc1onc(-c2ccccc2)c1C(=O)NCCN1Cc2ccccc2OC(c2ccsc2)C1 (stereo not drawn)	-1%[9.04 µM]	.	.	.	.	15µM*
CCC1CN(Cc2cn[nH]c2-c2ccc(F)cc2)Cc2cc(OC)ccc2O1 (stereo not drawn)	?	.	.	.	.	21µM*
CN(c1ccccc1)S(=O)(=O)c1ccc(Cl)c(C(=O)Nc2ccncc2)c1	18µM*	-1%	3	50	14	16µM*
Cc1c(N/N=C(\C#N)C(=O)c2ccc(Cl)cc2)c(=O)n(-c2ccccc2)n1C	3.7µM*	-3%	-23	36	-80*	3.7µM*
CCN1C(N(C)CCc2cccs2)=N[C@@H](c2ccccc2)C(C(=O)OC)=C1C	?	-1%	-19	12	0	?
COc1ccc(N2CCN(C(=O)c3ccc(N(C)S(=O)(=O)c4ccc(C)cc4)cc3)CC2)cc1	16µM*	.	0	0	1	16µM*
O=C(COCc1cc(-c2ccc3c(c2)OCO3)on1)Nc1cc(Cl)ccc1O	-14%	0%	6	.	.	?
CCN(c1cccc(C)c1)S(=O)(=O)c1cccc(C(=O)O)c1	-2%	-2%	18	9	16	6%
CC(C)C[C@@H](C(=O)NC1CCN(Cc2ccccc2)CC1)N1C(=O)N2CCc3c([nH]c4ccccc34)[C@@]2(C)C1=O	12µM*	-2%	-34	-25	-15	21µM*
COc1ccc(Cl)cc1NC(=O)Cn1c(=O)n(Cc2ccco2)c(=O)c2cccnc21	?	-19%	-10	.	.	16µM*
SMILES	DT40 TDP1 CPT	ClpP mod	D3 ag	IL1B secr inh	DRD3 antagonist	TDP1 cell noCPT
O=C(Cc1cccs1)NCc1cc(Cl)cc(Cl)c1	-2%	.	-4	?	0	-5%
COc1ccc(-c2nnn(Cc3ccccc3)n2)cc1	10%	1%	4	-3	13	0%
Cc1ccc(-n2nnc(-c3nsc(NC(=O)c4ccccc4C)n3)c2C)cc1Cl	5.2µM*	1%	-14	.	.	6.5µM*
O=C1C2CCCN2C(=S)N1c1cc(Cl)ccc1Cl (stereo not drawn)	-10%	.	2	-66*	12	2%
Cc1ccccc1OCC(O)CN1C(=O)c2ccccc2C1=O (stereo not drawn)	1%	2%	-9	7	9	-2%
Cc1ccc(-n2ncc(C(=O)Nc3ccc4c(c3)OCCO4)c2C2CCN(C(=O)OC(C)(C)C)CC2)cc1	21µM*	-4%	3	.	.	21µM*
Cc1nnsc1C(=O)NC(C)c1ccccc1 (stereo not drawn)	?	.	10	-4	4	-4%
CCCCN1C(=O)C(=O)N(CC(=O)N2CCc3ccccc32)C1=O	-13%	1%	-10	3	-14	-20%
COc1cc(-c2noc(CCCC(=O)Nc3cccnc3)n2)cc(OC)c1OC	16%	.	0	25	5	-4%
Cc1ccccc1-c1nc(CN2CCC(C(=O)NCCCN3CC(C)CC(C)C3)CC2)c(C)o1 (stereo not drawn)	23µM*	-2%	-2	-6	?	?
Cc1c(C(=O)OCCOc2ccccc2)[nH]c2c1C(=O)CC(c1ccc(C(C)(C)C)cc1)C2 (stereo not drawn)	-26%	-1%	9	.	.	?
O=C(O)C1=C[C@@H](c2csc3ccccc23)C[C@@H](OCc2ccc(CO)cc2)O1	?	-3%	-12	-4	?	-13%
CCOC(=O)C[C@@H]1OC[C@H](C)N1S(=O)(=O)c1ccc(C)cc1	-31%	2%	4	32	5	?
CCN(CC)CCN1C(=O)c2ccccc2NC1c1ccc(C)cc1 (stereo not drawn)	-28%	32µM*	-20	6	-18	?
CC(=O)c1ccccc1-c1ccc2c(c1)CC(CNC(=O)Cc1c[nH]c3ccccc13)O2 (stereo not drawn)	13%[9.04 µM]	.	.	.	.	-10%
CCOC(=O)C1(C)CCN1C(=O)c1cccc(OC)c1 (stereo not drawn)	9%	-1%	8	3	18	-1%
